This is an account of results in PubChem BioAssay AID743287 (Broad Institute, 2014).

The whole screen tested about 370,000 compounds, of which about 2,300 (0.62%) were called active. Many of the other results were omitted from the sample, so actives are more common in it than they were. Values without a mark were called inactive.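 Rule for the calls: active = lowest replicate activation of at least 40%, so every replicate reaches that level; inactive = the rest.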

The nature of the experiment: GLuc luminescence reporter in INS-1E cells, primary screen for activators of glucose-dependent secretion of insulin (AID 743287).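 Note: 0% = median of neutral control wells and 100% = median of IBMX positive control wells.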 The conditions noted are these: INS-1E GLuc reporter insulin secretion, 2-3 h, at 16.6 µM, stronger effect = higher value.
Take `NC(=O)COc1ccccc1C(=O)NC12CC3CC(CC(C3)C1)C2`: the activation was 17.8%.
Consider `COC(=O)C1=C(C)N(Cc2cccc(C(F)(F)F)c2)C(=NCc2cccc(C(F)(F)F)c2)NC1c1ccccc1C(F)(F)F` (stereo not drawn), for which the activation was 23.9%.
With `COc1ccc(C2CC(=O)Nc3sc(=N)c4c(N)c(C#N)c(N)nc4c32)cc1OC` (stereo not drawn) the figure was 70.3% (active); with `COc1ccc(NC(=O)N(C)C[C@@H]2Oc3c(NS(=O)(=O)c4cn(C)cn4)cccc3C(=O)N([C@H](C)CO)C[C@@H]2C)cc1`, 8.28%; with `CC[C@@H]1CC2=C(C(=O)OC(C)(C)O2)[C@@H](CC)O1`, -0.455%.
With `CCC(=O)Nc1ccc2c(c1)C(=O)N(C)C[C@H](OC)[C@@H](C)CN(Cc1nccs1)[C@H](C)CO2` the figure was 5.56%.
With `O=C(Nc1ccc(CN2CCOCC2)cc1)c1cc(Cl)ccc1Cl` the figure was -0.035%; with `COc1ccc(CCNS(=O)(=O)c2ccc(Cl)s2)cc1OC`, 40.9% (active); with `CC(C)(C(=O)N1CCC1(C)C(=O)NS(=O)(=O)c1ccc(Br)cc1)c1ccccc1` (stereo not drawn), 41.5% (active).
Regarding `CC(Sc1nc2cc(Cl)ccc2s1)C(=O)Nc1ccc2c(c1)OCO2` (stereo not drawn), the activation was -18.8%.
Then `Cc1ccc2nc(CN(C)C(=O)[C@@H](Cc3ccccc3)NC(=O)[C@H]3O[C@@H](n4ccc(=O)[nH]c4=O)[C@H](O)[C@@H]3O)[nH]c2c1`, with 42.3% (active); and `CCN(CCO)C(=S)Nc1cc(C(=O)OC)ccc1C(=O)OC`, with 18%; and `COc1ccc2c3c(n(C)c2c1)[C@H](CO)N(Cc1ccccc1)CC31CCN(C)CC1`, with 15.2%.
With `COCC#Cc1cnc2c(c1)C(=O)N([C@H](C)CO)C[C@H](C)[C@H](CN(C)C(=O)Cc1cccnc1)O2` the figure was 27.8%.
Consider `COc1ccc(CCNC(=O)CSc2nc(-c3ccc(OC)c(OC)c3)ccc2C#N)cc1`, for which the activation was 46.1%.
With `CC(C)NC(=O)N(C)C[C@@H]1OCCCC[C@H](C)Oc2ccc(NC(=O)Nc3ccccc3)cc2C(=O)N([C@H](C)CO)C[C@@H]1C` the figure was -11.5%.
`Cc1ccc(CSc2nc3[nH]ncc3c(=O)[nH]2)cc1`: the activation was 23.2%.
Turning to `O=C1c2oc3ccccc3c(=O)c2C(c2cccc(O)c2)N1c1ccccn1` (stereo not drawn), the activation was -8.86%.
With `COc1ccc(CN2CCOC2=O)cc1OC`, the activation is 59.2% (active).
Then `COc1ccccc1CCn1cnc(-c2ccccc2)c1C(C)C`, with 40.3%; and `CCCc1cc(=O)oc2c(C)c(OCC(=O)NCc3ccccn3)ccc12`, with 11.9%; and `COc1ccc(/C=C/C(=O)Nc2ccc3c(c2)OCCO3)cc1OC`, with 53.8% (active).
With `COc1ccc2c3c([nH]c2c1)[C@H](CO)N(Cc1nccs1)CC31CCN(Cc2ccncc2)CC1` the figure was 3%; with `C[C@H](CO)N1C[C@H](C)[C@@H](CN(C)C)Oc2ncc(-c3cccc(F)c3)cc2C1=O`, -1.15%.
As for `CC(C)NC(=O)Nc1ccc2c(c1)C(=O)N(C)[C@H]1CC[C@H](CC(=O)NCC3CCCCC3)O[C@@H]1CO2`, the activation was 5.93%.
In the case of `O=C(Nc1ccc(F)cc1)N1CC(=O)N2[C@H](CO)[C@H](c3ccc(C#Cc4ccccc4)cc3)[C@H]2C1`, the activation was -21.6%.
For `Cc1cc(Br)ccc1NC(=S)NC1CCCC1`, the activation was 46.8% (active).
Then `C#CC(CCN1CCCCC1)(OC)c1ccccc1` (stereo not drawn), with 17.7%.
With `Cc1ccc(NC(=O)C2CCN(S(=O)(=O)c3ccc4c(c3)NC(=O)CO4)CC2)cc1C` the figure was -23%; with `O=C(C1CCOCC1)N1CC(=O)N2[C@H](CO)[C@H](c3ccc(C#CC4CCCCC4)cc3)[C@H]2C1`, 6.98%; with `COc1ccccc1CN1[C@H](CO)[C@H](c2ccccc2)C12CN(C(=O)c1ccccn1)C2`, -3.88%.
With `COc1ccc(Cl)cc1NC(=O)CN(C)CC(=O)Nc1ccc2c(c1)OCO2` the figure was -15.8%; with `C[C@@H]1CCCCO[C@@H](CN(C)S(=O)(=O)c2cn(C)cn2)[C@H](C)CN([C@@H](C)CO)C(=O)c2cc(NC(=O)Nc3ccccc3)ccc2O1`, 20.9%.
In the case of `C[C@H]1CN([C@@H](C)CO)C(=O)c2cc(NC(=O)Cc3cn(C)c4ccccc34)ccc2O[C@@H]1CN(C)Cc1ccc(Cl)c(Cl)c1`, the activation was 7.56%.
Then `CCCC(=O)Nc1ccc2c(c1)C(=O)N(C)[C@@H]1CC[C@H](CC(=O)NCCOC)O[C@H]1CO2`, with -1.04%.
Turning to `O=C(COC(=O)/C=C/c1ccc(Cl)cc1)NC1CCS(=O)(=O)C1` (stereo not drawn), the activation is 14.8%.
`O=C(NCCS(=O)(=O)NCc1ccc(Cl)cc1)c1ccccc1`: the activation is 18.7%.
In the case of `Cc1ccccc1NC(=O)COc1cccc2c1CCNC2=O`, the activation was 23.1%.
With `NS(=O)(=O)c1ccc(CNC(=O)c2cc(S(=O)(=O)N3CCOCC3)ccc2N2CCCC2)cc1` the figure was 46.1% (active); with `Cc1ccc2c(Cl)c(C(=O)Nc3nn[nH]n3)sc2c1`, -4.19%.
Then `CCC(=O)N1[C@@H](CO)[C@@H](c2ccc(C3=CCCC3)cc2)C12CN(C(=O)COC)C2`, with 3.86%; and `CNC[C@H]1Oc2ccc(NS(=O)(=O)c3ccccc3)cc2CC(=O)N([C@H](C)CO)C[C@@H]1C`, with 3.16%; and `Cc1ccccc1-c1ccc([C@H]2[C@@H](CO)N3C(=O)CN(C(=O)c4cccnc4)C[C@@H]23)cc1`, with -14.5%.
On to `COc1ccccc1C(=O)NC(=S)NC12CC3CC(CC(C3)C1)C2`, for which the activation is 41.4% (active).
Then `CO[C@H]1CN(C)C(=O)c2ccc(NC(=O)C3CCCC3)cc2OC[C@@H](C)NC[C@@H]1C`, with -7.48%; and `CNC[C@@H]1Oc2ccc(N(C)C)cc2CC(=O)N(C)C[C@@H]1C`, with 2%; and `COc1ccc(-c2ccccc2[C@@H]2[C@@H](C#N)N(C(=O)NC3CCCC3)[C@H]2CO)cc1`, with -19.5%.
Then `C[C@H]1CN([C@@H](C)CO)C(=O)c2cccc(NC(=O)Nc3ccc(F)cc3)c2O[C@H]1CN(C)S(=O)(=O)c1cn(C)cn1`, with 6.95%; and `COc1ccc(CN2CCCCC2C)cc1OC` (stereo not drawn), with 11.6%.
With `O=c1c2ccccc2c(-c2ccccc2)nn1-c1ccccn1` the figure was 53.1% (active); with `COc1ccccc1S(=O)(=O)N[C@H]1CC[C@@H](CC(=O)NCc2cc(F)cc(F)c2)O[C@H]1CO`, 6.83%.
On to `Cc1nc2ccccn2c(=O)c1NC(=O)c1cccs1`, for which the activation was 3.74%.
In the case of `C/C=C/c1ccc2c(c1)O[C@H](CN(C)C)[C@H](C)CN([C@H](C)CO)S2(=O)=O`, the activation was 14.9%.
`CN1c2ccc(-c3cccc(F)c3)cc2[C@H]2[C@H](CCN2C(=O)C2CCCC2)[C@@H]1CO`: the activation was -41.3%.
`O=C(CNC(=O)c1cc(S(=O)(=O)N2CCOCC2)ccc1N1CCCC1)Nc1ccc(F)c(F)c1`: the activation was -28.2%.
Regarding `COc1cccc2cc(C(=O)NCc3ccc(C)cc3)c(=N)oc12`, the activation is 12.3%.
As to `COCCCNC(=O)CCc1nc2cccnc2n1Cc1ccc(OC)cc1`, the activation was 10.4%.
On to `C[C@@H]1CC=CC[C@H](c2ccc(F)cc2)NC(=O)[C@@H](Cc2ccccc2)N(C)C(=O)c2ccccc2O1` (mixture of isomers), for which the activation was -20.2%.
With `NC(c1csc(NC(=O)Nc2cccc(C(F)(F)F)c2)n1)C1CCCCC1` (stereo not drawn), the activation was 48.3% (active).
With `CCCNC(=O)N1CC(=O)N2[C@H](CO)[C@H](c3ccc(C#Cc4cccc(OC)c4)cc3)[C@H]2C1` the figure was -24.3%; with `COc1ccc(CC(N)c2csc(NC(=O)Nc3ccc(C(C)C)cc3)n2)cc1` (stereo not drawn), 193% (active); with `C[C@@H]1CN([C@H](C)CO)C(=O)c2cc(NS(=O)(=O)c3cccs3)ccc2O[C@@H](C)CCCCO[C@@H]1CN(C)C(=O)c1ccncc1`, -1.55%.
As to `CC(C)NC(=O)N(C)C[C@@H]1Oc2ncc(C3=CCCCC3)cc2C(=O)N([C@H](C)CO)C[C@@H]1C`, the activation is -12.5%.
With `O=C(Nc1ccc(C(F)(F)F)cc1)N[C@@H]1CC[C@H](CC(=O)N2CCCCC2)O[C@H]1CO` the figure was -5.98%; with `CC(C)C(C(=O)NCc1ccco1)N(CC1CCCO1)C(=O)CNS(=O)(=O)c1ccc(F)cc1` (stereo not drawn), 47.3% (active); with `COc1ccc2c3c(n(C)c2c1)[C@H](CO)N(C(=O)NC(C)C)CC31CN(CC2CCCCC2)C1`, -8.45%.
Consider `CN(C)C(=O)[C@@H]1[C@@H](CO)[C@@H]2Cn3c(cccc3=O)[C@H]1N2C(=O)c1ccc(F)cc1`, for which the activation is 7.45%.
With `COc1cccc(-c2ccc(C#N)c(SCC(=O)NCCc3ccc(Cl)cc3)n2)c1` the figure was 108% (active).
Regarding `O=C(NC[C@@H]1[C@@H](c2ccccc2)[C@@H](CO)N1Cc1ccccn1)C1CCC1`, the activation was 1.69%.
Take `Cc1c(C(=O)N(C)CCc2cnn(C)c2)oc2c(F)cccc12`: the activation was 44.6% (active).
`C[C@@H]1CN([C@@H](C)CO)C(=O)Cc2cc(NC(=O)Cc3ccccc3)ccc2O[C@H]1CN(C)Cc1ccc(C(=O)O)cc1`: the activation is 12.1%.
With `O=C(c1ccc(F)cc1)N1CC(=O)N2[C@@H](CO)[C@@H](c3ccc(C#Cc4ccc(F)cc4)cc3)[C@@H]2C1` the figure was -24.9%; with `CO[C@@H]1CN(C)C(=O)c2cc(NS(=O)(=O)CC(F)(F)F)ccc2OC[C@H](C)N(Cc2ccccn2)C[C@@H]1C`, 11.8%.
Consider `COCCNC(=S)N(CCc1c(C)[nH]c2ccc(C)cc12)Cc1cccnc1`, for which the activation was -2.95%.
With `O=C(C[C@@H]1CC[C@@H](NC(=O)C2CC2)[C@@H](CO)O1)NCc1ccccc1Cl`, the activation is -6.27%.
Consider `COc1ccc(C(=O)OCC(=O)Nc2cc(C)on2)cc1F`, for which the activation is 12.4%.
Then `COc1ccc(/C=C2/C(=O)OCc3cc(OC)c(OC)cc32)c(OC)c1`, with 90.1% (active).
In the case of `COc1ccc(S(=O)(=O)N2CCOCC2)cc1NC(=O)Cc1c(F)cccc1Cl`, the activation is -12.7%.
